Hits are enriched below; roughly 22% of the tested compounds scored in any of these assays.
CYP2C19 inh: human CYP2C19 inhibition; P33261; hit rate 21% among 96,000; CYP2C19 Supersomes, luciferin-H EGE luminescence, 30 min; inhibition, % at 5 µM;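 active = CYP2C19 inhibition above a set limit at 5 µM in the primary screen, cut at about 50% in these data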;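 note: plate controls were negative control wells for no effect and 2.5 mM tranylcypromine positive control for full effect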
Target sequence (P33261 whole entry, looked up): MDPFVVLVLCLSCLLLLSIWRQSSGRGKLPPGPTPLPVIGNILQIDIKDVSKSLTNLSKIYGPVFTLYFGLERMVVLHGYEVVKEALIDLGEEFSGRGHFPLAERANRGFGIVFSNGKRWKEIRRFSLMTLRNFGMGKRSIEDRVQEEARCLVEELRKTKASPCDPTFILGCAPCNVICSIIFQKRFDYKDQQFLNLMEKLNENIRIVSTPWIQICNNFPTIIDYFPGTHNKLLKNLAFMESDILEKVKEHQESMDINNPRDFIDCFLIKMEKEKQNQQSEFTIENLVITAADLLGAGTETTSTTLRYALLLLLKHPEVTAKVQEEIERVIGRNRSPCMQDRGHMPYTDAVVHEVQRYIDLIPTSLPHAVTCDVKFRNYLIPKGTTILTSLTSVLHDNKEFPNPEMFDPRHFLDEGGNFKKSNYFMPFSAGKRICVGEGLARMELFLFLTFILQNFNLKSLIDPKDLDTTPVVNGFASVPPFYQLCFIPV
CYP2C9 inhib: blocks human cytochrome P450 2C9 | P11712 | CYP2C9 Supersomes, luciferin-H conversion, luminescence | inhibition, % at 5 µM | hit rate 20% among 96,000 | AID 777;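 active = blocking of liver enzyme CYP2C9 beyond about 50% at 5 µM, limit read from the data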
CYP2C19 activ: increases human CYP2C19 enzyme activity. recombinant CYP2C19, luciferin-H EGE luminescence; hits give high values; 0 = fully inhibited enzyme, 1 = untreated enzyme. activation factor at 5 µM. 96,000 tested, under 10 active;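 active = activation factor of at least 2 at 5 µM in the primary screen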;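 note: 0 = wells with 2.5 mM tranylcypromine and 1 = vehicle-only wells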
Measles CPE: protection of cells from measles virus | AID 841 | Measles virus-infected cells, CPE protection, absorbance | protection (pct of control), % at 4 µM | hit rate 1.5% among 140,000; in the data active = protection mostly above about 24%, no sharp cut-off; inactive = mostly below about 26%
CYP2C9 activ: increases human cytochrome P450 2C9 activity. recombinant CYP2C9, luciferin-H conversion, luminescence; hits give high values; factor 1 = untreated enzyme, 0 = blocked. activation factor at 5 µM. hit rate 1.4% among 96,000;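 active = activation factor of 2 or more for CYP2C9 at a 5 µM dose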;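 note: 0 = sulfaphenazole-blocked wells and 1 = vehicle-only wells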
Numbers without * were called inactive; nt = no result given.

SMILES	CYP2C19 inh	CYP2C9 inhib	CYP2C19 activ	Measles CPE	CYP2C9 activ
Cc1nnc(NC(=O)C(C)Oc2ccc3c(C)cc(=O)oc3c2)s1 (configuration not stated)	12	94*	0.9	6	0.1
Cc1[nH]n(-c2ccccc2)c(=O)c1C(C[N+](=O)[O-])c1ccc(Br)cc1 (configuration not stated)	53*	95*	0.5	12	0.1
COc1ccc(NC(=O)c2cc3c(s2)CCC(C)C3)cc1S(=O)(=O)N1CCOCC1 (configuration not stated)	nt	nt	nt	14	nt
Cc1cc2ccccc2c(=O)n1CC(=O)NCc1ccco1	54*	-156	0.5	6	2.6*
Cc1ccc(N2CC(C(=O)Nc3ccc(S(=O)(=O)N4CCOCC4)cc3)CC2=O)cc1 (configuration not stated)	13	27	0.9	6	0.7
COc1ccc(OCCSc2nnc(C)n2-c2ccccc2)cc1	nt	nt	nt	12	nt
O=C(CSc1nnc(-c2cccnc2)n1Cc1ccco1)c1ccc(Br)cc1	88*	80*	0.1	5	0.2
Cc1ccc(Oc2ccc(Cl)cc2NC(=O)c2cnccn2)cc1	24	56*	0.8	24	0.4
CC1CN(C(=O)Cn2cnc3c2c(=O)n(C)c(=O)n3C)CC(C)O1 (configuration not stated)	-9	7	1.1	16	0.9
CCCCCCCC(=O)NC(Nc1ccc(S(N)(=O)=O)cc1)C(Cl)(Cl)Cl (configuration not stated)	15	77*	0.9	9	0.2
Cn1c(=O)c2c(nc(CN3CCN(C(=O)c4ccco4)CC3)n2CCCc2ccccc2)n(C)c1=O	50	85*	0.5	2	0.1
CCOC(=O)c1ccc(N2Cc3ccccc3C2=N)cc1	42	85*	0.6	9	0.2
O=C(COC(=O)/C=C/c1nc2ccccc2s1)Nc1cccc2ccccc12	nt	nt	nt	3	nt
COC(=O)c1cc(C(=O)OC)cc(S(=O)(=O)Nc2ccc(Cl)c(N)c2)c1	94*	2	0.1	9	1
CCOC(=O)C1C(C)N=C2SCC(=O)N2C1c1cccc(Br)c1 (configuration not stated)	85*	85*	0.1	2	0.2
Cn1c(SCC(=O)c2ccc3c(c2)OCO3)nnc1C1COc2ccccc2O1 (configuration not stated)	-8	44	1.1	16	0.6
O=S(=O)(NCc1ccncc1)c1ccc(S(=O)(=O)NCC2CCCO2)cc1 (configuration not stated)	56*	89*	0.4	4	0.1
CC1CCCN(CCCNC(=O)CCn2nc(-c3ccccc3)ccc2=O)C1 (configuration not stated)	-4	87*	1	8	0.1
CN(C)S(=O)(=O)c1ccc(N2CCCC2)c(C(=O)NC(c2ccccc2)c2ccccc2)c1	-7	54*	1.1	11	0.5
C=CCc1cc(C)ccc1OCCn1ccnc1	96*	95*	0	18	0.1
CCOC(=O)c1nnn(-c2nonc2N)c1COc1cc(C)c(Cl)c(C)c1	-8	3	1.1	nt	1
COc1ccc(S(=O)(=O)NC(CC(=O)O)c2ccco2)cc1 (configuration not stated)	nt	nt	nt	2	nt
O=C1c2cccnc2Nc2ccccc2N1CCCF	-5	-16	1.1	13	1.2
O=[N+]([O-])c1cc(C(F)(F)F)cc([N+](=O)[O-])c1NCc1cccnc1	nt	nt	nt	7	nt
Cc1cc(NC(=O)c2cc(S(=O)(=O)N3CCCCC3)ccc2C)n(-c2ccccn2)n1	32	64*	0.7	18	0.4
SMILES	CYP2C19 inh	CYP2C9 inhib	CYP2C19 activ	Measles CPE	CYP2C9 activ
O=C(CSc1nnnn1C1CCCCC1)Nc1cccc(NC(=O)c2ccco2)c1	69*	77*	0.3	16	0.2
O=C(NCCCN1CCCC1)c1cccc(N2CCCC2=O)c1	nt	nt	nt	3	nt
O=C(C1CCCN(S(=O)(=O)c2cccc3nsnc23)C1)N1CCc2ccccc21 (configuration not stated)	52*	74*	0.5	5	0.3
CCOC(=O)N1CCC(NC(=O)Cn2nc(-c3ccccc3)ccc2=O)CC1	4	-4	1	22	1
N#CC1(Cc2ccc([N+](=O)[O-])cc2)c2ccccc2C=CN1C(=O)c1ccccc1 (configuration not stated)	68*	68*	0.3	11	0.3
O=C(CSc1nnnn1-c1ccc2c(c1)CCC2)NCc1cccs1	33	-48	0.7	3	1.5
CCC(C)OC(=O)n1ccc(C(=O)Nc2nccs2)n1 (configuration not stated)	nt	nt	nt	10	nt
CC(C)(C)n1nnnc1CN(Cc1ccc(F)cc1)Cc1ccco1	93*	87*	0.1	10	0.1
COc1ccc(C(NC(=O)CNC(C)=O)C(=O)Nc2ccc(C(C)C)cc2)cc1 (configuration not stated)	26	10	0.7	43*	0.9
CCOc1nc(-c2ccc(Cl)cc2Cl)ccc1C#N	40	1	0.6	2	1
COC(=O)C(C(=O)Nc1ccc(OC)cc1)C1CCCCCC1 (configuration not stated)	92*	69*	0.1	18	0.3
C/C(=N\NS(C)(=O)=O)c1ccccc1	9	-27	0.9	18	1.3
Cc1ccc(SCc2cc(=O)[nH]c(/N=C(\N)Nc3cccc4ccccc34)n2)cc1	nt	nt	nt	3	nt
CC1CCCCC1NC(=O)c1cc2c(s1)CS(=O)(=O)C2 (configuration not stated)	-7	41	1.1	5	0.6
CCC(C)c1c(O)nc(SCc2ccccc2)[nH]c1=O (configuration not stated)	-22	-5	1.2	6	1.1
CC(C)(C)NC(=O)NC(=O)COc1ccccc1C#N	51*	44	0.5	11	0.6
COC(=O)N1CCN(c2ccc(Cl)c(Cl)c2)CC1	66*	28	0.3	8	0.7
Cc1ccc2[nH]c3c(=O)n(CCc4cnc[nH]4)cnc3c2c1	99*	97*	0	4	0
O=C(OCC1CC(c2ccccn2)=NO1)c1ccc(Br)cc1 (configuration not stated)	77*	82*	0.2	20	0.2
COc1ccc(C(c2nnnn2C2CCCC2)N2CCN(c3ccccc3)CC2)cc1 (configuration not stated)	nt	nt	nt	10	nt
COC(=O)c1cccc(NC(=O)Nc2ccc(Cl)c(Cl)c2)c1	3	14	1	5	0.9
CCn1c(-c2ccc(F)cc2)cnc1SCC(=O)N1CCCCC1C (configuration not stated)	63*	40	0.4	11	0.6
COc1ccc(S(=O)(=O)Nc2ccc(F)cc2)cc1N(C)S(=O)(=O)c1ccc(Cl)cc1	52*	67*	0.5	4	0.3
O=C(CCSc1nc(-c2ccco2)cc(C(F)(F)F)n1)NCc1ccccn1	78*	69*	0.2	8	0.3
COc1cc(NC(=O)c2ccccc2)c(OC)cc1NC(=O)CN1CCOCC1	8	16	0.9	6	0.8
SMILES	CYP2C19 inh	CYP2C9 inhib	CYP2C19 activ	Measles CPE	CYP2C9 activ
S=C(Nc1ccccc1Cl)Nc1ccc(Cl)cc1Cl	58*	45	0.4	0	0.5
Cc1cc(C(=O)OCC(=O)N2CC(C)CC(C)C2)c(C)o1 (configuration not stated)	55*	16	0.5	13	0.8
COC(=O)c1cc(C(=O)OC)cc(N2C(=O)CC(NNC(=O)c3ccc(C)cc3)C2=O)c1 (configuration not stated)	nt	nt	nt	6	nt
CCOC(=O)c1oc2cccc(OC(C)=O)c2c1C	76*	-23	0.2	16	1.2
COc1ccc(NC(=O)CN2CCC(C(N)=O)(N3CCCCC3)CC2)cc1	20	17	0.8	10	0.8
O=C(CN1CCN(c2ncccn2)CC1)NCCC1=CCCCC1	54*	94*	0.5	8	0.1
CC(=O)Nc1ccc(S(=O)(=O)NCC(=O)OCc2ccccc2)cc1	nt	nt	nt	19	nt
CC(C(=O)Nc1cccc(Br)c1)c1ccc([N+](=O)[O-])cc1 (configuration not stated)	nt	nt	nt	10	nt
Cn1c(-c2ccccc2)cc(=O)c2ccccc21	23	3	0.8	22	1

Assay outcomes (PubChem BioAssay)
